HT1080 IDH1KD tx = kills HT-1080 cells with IDH1 knockdown. HT-1080 IDH1 knockdown viability, ATP luminescence, 48 h. AID 686971. 2% of 360,000 active. Potency, µM (titrated, usually from 46.1 µM), inactives show top-dose activity, negative = toxicity, usual class: cytotoxic;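 note: 0% = DMSO wells and -100% = cell-free medium wells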
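Using the IDH1-knockdown HT-1080 line run in the same batch and compound series as the NT line, viability after 48 h at 37 °C was determined by CellTiter-Glo luminescence and expressed as % activity.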
KB-V1 cytotox = kills drug-selected multidrug resistant KB-V1 cells; KB-V1 MDR cells viability, CellTiter-Glo, 72 h; Potency, µM (top dose mostly 46.1 µM), usual class: cytotoxic; 3.4% of 400,000 active; note: % is set by controls: 0 for no effect and ±100 for the full control effect; nearly all actives have a fitted effect of over 60% in size
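Cytotoxicity toward P-gp-expressing KB-V1 cells was determined as loss of CellTiter-Glo luminescence after 72 h at 37 degrees C. Compounds were tested in quantitative HTS format across a concentration range, with curves fitted to normalized data.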
KB-3-1 cytotox = kills parental KB-3-1 adenocarcinoma cells; KB-3-1 viability, CellTiter-Glo ATP luminescence, 72 h; Potency, µM (highest dose often 46.1 µM), usual class: cytotoxic; 1.4% of 400,000 active; AID 1347075; note: % is set by controls: 0 for no effect and ±100 for the full control effect; nearly all actives have a fitted effect of over 60% in size
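72 h, 37 °C compound treatment of KB-3-1 parental cells; CellTiter-Glo added, 10 min, luminescence read. Data corrected against DMSO-only plates and normalized before curve fitting.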
HT1080-NT tox = kills 2HG-producing HT-1080-NT fibrosarcoma cells. 1.6% of 360,000 active. Potency, µM (series often up to 46.1 µM), for inactives: top-dose activity, negative = less viability, hits mostly cytotoxic. HT-1080-NT fibrosarcoma viability, CellTiter-Glo ATP luminescence, 48 h;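 note: NT is the 2HG producing partner of a matched IDH1 knockdown line; 0% = DMSO-treated cells and -100% = media-only wells without cells; nearly all actives have a fitted effect of over 55% in size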
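Viability of the 2HG-overproducing fibrosarcoma line after 48 hours of compound exposure at 37 degrees C was determined by luminescence with CellTiter-Glo, and concentration-effect curves were then fitted and categorized.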
TGFb inhibitor = blocks TGF-b signaling. HepG2 CAGA-GFP TGF-b/SMAD3 reporter, GFP fluorescence, 18 h; TGF-beta stimulated, 500 pg/mL final. Potency, µM (series often up to 46.1 µM), inactives show at the top dose activity, negative = inhibition, usual class: inhibitors. 1.2% of 410,000 active; note: % is set by controls: 0 for no effect and ±100 for the full control effect; nearly all actives have a fitted effect of over 65% in size
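Using HEPG2 CAGA-GFP reporter cells at 1000 cells/well, we pinned test compounds, stimulated with recombinant TGF-beta (500 pg/mL final) and measured total well GFP after 18 h.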
HepG2 tox = kills HepG2 cells in TGF-b inhibitor counter-screen; HepG2 CAGA-GFP viability, ATP luminescence, 18 h; Potency, µM (titrated, usually from 46.1 µM), without a hit: at the top dose activity change, negative = cytotoxicity, usual class: cytotoxic; 0.76% of 410,000 active; AID 588856
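HepG2 CAGA-GFP cells (1000/well, DMEM with 1% FBS) received compound, then TGF-beta at 500 pg/mL final, and were incubated 18 hours at 37 degrees C. Viability was read by CellTiter-Glo luminescence. Media-only wells were set as complete cell-killing and DMSO as no toxicity.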
Numbers without * were called inactive; i = inactive; u = inconclusive; x = no result shown; ! = a repeat was not active; [ ] = dose if it differs, or a comment. Compounds with a hit are over-represented: about 6.6% of the library has one in this group of screens. Calls come from the whole dose curve; as a rule, active = well fitted curve in the direction sought with a large enough effect; inconclusive = small, poorly fitted or top-dose-only effect, or another doubt; inactive = no such curve, though single readings can be large; an effect the other way counts as inactive or inconclusive. Potency is the fitted concentration of half-maximal effect.

SMILES	HT1080 IDH1KD tx	KB-V1 cytotox	KB-3-1 cytotox	HT1080-NT tox	TGFb inhibitor	HepG2 tox
COc1ccc(-c2csc(N3CCN(c4cc(C)nc5ccccc45)CC3)n2)cc1OC	16µM*	16µM*	i	u	u	11µM*
O=C(Nc1ccc(Br)cc1)c1ccc(F)c(S(=O)(=O)N2CCc3ccccc32)c1	x	x	x	x	11µM*	-34%
COCCNC(=O)C(=O)Nc1ccc2c(c1)N(S(=O)(=O)c1cccs1)CCC2	6.5µM*	u	u	u	-11%	-20%
COc1cc2nc(NC(=O)c3ccc(S(=O)(=O)N4CCOCC4)cc3)sc2cc1OC	x	u	i	x	32%	-13%
COc1cccc(CNC(=O)c2ccc3nc(-c4ccc(F)cc4)c(-c4ccc(F)cc4)nc3c2)c1	x	i	i	x	-1%	-17%
O=C1c2cccc3cccc(c23)C(=O)N1CCN1CCN(CC(O)COc2ccc3ccccc3c2)CC1 (configuration not stated)	u	u	u	u	0%	4%
CCOc1ccc(CCNc2ncnc3onc(C)c23)cc1OCC	x	i	2.6µM*	x	-23%	-21%
CN(C)c1ncc(S(=O)(=O)c2ccccc2)c(-c2ccccc2Cl)n1	-25%	18µM*	i	-15%	36%	-2%
COc1ccccc1NC(=O)C(=O)N/N=C/c1ccc([N+](=O)[O-])s1	0%	u	i	14%	0%	-7%
COC(=O)C1=C(C(=O)OC)[C@@H]2N(Cc3ccccc3)c3ccccc3[C@@]23C[C@@H](C(=O)OC)N(C(C)=O)C3=N1	7%	i	i	3%	-11%	-15%
COc1ccc(/C=N/Nc2nnc(C)n2N)cc1OC(C)=O	16µM*	i	i	23µM*	10µM*	13µM*
CCOc1ccccc1N(C)C(=O)c1cc(S(=O)(=O)NCc2ccc(C)cc2)ccc1F	x	i	u	x	u	-15%
Cc1ccc(NC(=O)CN2CCSc3ccc(S(=O)(=O)N4CCCC4)cc32)cc1	x	12µM*	i	x	u	-21%
CS(=O)(=O)N1CCN(/[N+]([O-])=N/Oc2ccc([N+](=O)[O-])cc2[N+](=O)[O-])CC1 (tested in a mixture with another compound)	x	x	x	x	-2%	-9%
Cc1cccc(N2CCN(C(=O)c3cc(S(=O)(=O)N4CCCC4)cn3C)CC2)c1C	15µM*	i	i	u	u	-2%
COc1ccc(CCNC(=O)c2[nH]c(C)c(C(C)=O)c2C)cc1OC	12%	i	i	17%	8%	-3%
COc1cc(CNc2ccc(C)c(C)c2)cc(OC)c1OC	4µM*	u	i	5µM*	u	-18%
N#CCn1c(CN2CCCC2)nc2ccccc2c1=O	12%	i	i	13%	-5%	8%
COCCNC(=O)CSc1nnc(-c2ccc(OC)c(OC)c2)c(-c2ccc(OC)c(OC)c2)n1	x	i	i	x	14%	-19%
O=c1[nH]c(C2CCN(S(=O)(=O)c3ccccc3C(F)(F)F)CC2)nc2c1nnn2Cc1cccc(F)c1	16µM*	i	i	u	u	4%
O=C(/C(=C/O)N=Nc1ccc(Cl)cc1)c1ccncc1	21µM*	i	13µM*	u	u	-100%
CCc1nc(NCCCn2ccnc2)c2oc3ccccc3c2n1	-6%	u	i	-3%	-3%	-10%
COc1cc(NC(=O)CSc2nncn2C)c(C)cc1[N+](=O)[O-]	18%	i	u	1%	-1%	-10%
N#Cc1c(NC(=O)c2ccc(Cn3cc(Br)cn3)o2)sc2c1CCCCCC2	u	2.6µM*	u	u	u	-2%
Clc1ccc(OCc2nnc(SCc3nc4ccccc4[nH]3)n2Cc2ccco2)cc1	-16%	5.8µM*	u	-4%	u	-28%
SMILES	HT1080 IDH1KD tx	KB-V1 cytotox	KB-3-1 cytotox	HT1080-NT tox	TGFb inhibitor	HepG2 tox
CCc1ccc(NC(=O)CSc2nc3nc(C)cc(C)n3n2)cc1	-4%	13µM*!	i	-1%	-5%	-8%
COc1ccc2c(c1OC)C(=O)N1c3ccccc3C(=O)N(c3ccccc3F)C21 (configuration not stated)	0%	5.8µM*	i	-23%	-11%	-24%
CCCS(=O)(=O)c1nc(S(=O)(=O)c2ccc(C)cc2)c(NCCCOC(C)C)s1	x	x	x	x	x	-20%
N/C(=N\N=C/c1ccc(Br)cc1)N/N=C\c1ccc(Br)cc1	u	u	i	u	u	11µM*
Cc1cc(C)n(-c2nnc(Nc3ccc(C(C)C)cc3)c3ccccc23)n1	x	i	i	x	u	-10%
CC(C)=CCC[C@H](C)CC1Cc2[nH]c(=S)[nH]c(=O)c2C(c2ccc(Cl)cc2)O1 (some centres not stated)	16µM*	u	i	u	x	x
Cc1ccc(C)c(Nc2nn3c(=O)c4ccc(C(=O)NCc5cccs5)cc4nc3s2)c1	x	x	x	x	5µM*	6.3µM*
CCOc1ccc(OCC)c(S(=O)(=O)NCc2ccccc2)c1	1%	i	i	1%	17%	2%
Cc1nnc(SCCCN2C(=O)c3ccccc3C2=O)o1	-1%	i	i	4%	-6%	-20%
CCCCCCc1cc2cc(S(=O)(=O)c3ccc(Cl)cc3)c(=O)oc2cc1O	2%	i	u	0%	11µM*	-59%
CN(C)CCNC(=O)c1cccc(-c2cnc3c(NC=O)cc(-c4cccc(F)c4)cn23)c1	u	i	i	u	20µM*	13µM*
Nc1[nH]c(=O)nc2c1ncn2C1OC(CO)C(O)C1O (configuration not stated)	x	i	i	x	4%	-1%
COc1ccc(N2C(=O)C(CC(=O)Nc3ccc(Cl)cc3)N(Cc3ccc4c(c3)OCO4)C2=O)cc1 (configuration not stated)	x	i	i	x	-28%	-24%

Bioassay records deposited in PubChem BioAssay by National Center for Advancing Translational Sciences (NCATS).
